This is a sample that favours compounds with a hit; in the whole collection about 1.2% have one here.
RGS16-Gao HTS – modulators of RGS16 binding to Galphao, primary screen, biochemical, human proteins, multiplexed bead flow cytometry; binding response (% of control), % at 10 µM; 220,000 compounds, 0.38% hits; bead-based flow cytometry RGS16-Galphao binding, fluorescence; actives lie on both sides; AID 1441, 2008; Regulator of G-protein signaling 16 (Homo sapiens) + Guanine nucleotide-binding protein …;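 note: Galphao activated by GDP with aluminum fluoride before binding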
Target sequence (O15492 whole entry, looked up): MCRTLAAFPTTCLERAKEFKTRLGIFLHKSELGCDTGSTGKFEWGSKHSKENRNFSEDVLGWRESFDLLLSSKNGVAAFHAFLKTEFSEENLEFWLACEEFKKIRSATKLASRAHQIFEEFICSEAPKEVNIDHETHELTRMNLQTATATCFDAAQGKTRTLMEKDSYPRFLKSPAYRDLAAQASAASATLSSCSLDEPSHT
Target sequence (P09471 whole entry, looked up): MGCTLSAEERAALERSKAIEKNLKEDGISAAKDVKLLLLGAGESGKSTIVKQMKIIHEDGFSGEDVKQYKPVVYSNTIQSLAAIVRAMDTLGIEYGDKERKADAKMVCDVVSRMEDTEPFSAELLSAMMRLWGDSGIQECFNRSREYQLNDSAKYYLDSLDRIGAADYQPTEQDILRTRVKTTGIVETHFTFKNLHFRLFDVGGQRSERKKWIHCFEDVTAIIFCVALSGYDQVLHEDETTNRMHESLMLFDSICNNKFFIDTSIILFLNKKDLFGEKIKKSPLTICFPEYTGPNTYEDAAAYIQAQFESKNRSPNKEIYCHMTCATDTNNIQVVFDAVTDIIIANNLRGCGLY
RGS8-Gao – RGS8-Galphao binding modulators, primary screen, biochemical, multiplexed bead flow cytometry; Guanine nucleotide-binding protein G(o) subunit alpha (Homo sapiens), P09471; actives lie on both sides; response (percent of control binding), % at 10 µM; 220,000 compounds, 0.34% hits; in the data active = response below about 60% or above about 140%; inactive = in between;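 note: Galphao activated as the GDP aluminium fluoride complex binding bead-coupled RGS8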
Target sequence (P09471 whole entry, looked up): as above
RGS7-Gao – RGS7-Galphao binding modulators, primary screen, biochemical, multiplexed bead flow cytometry | Guanine nucleotide-binding protein G(o) subunit alpha (Homo sapiens), P09471 | actives lie on both sides | binding response (% of control), % at 10 µM | 220,000 compounds, 0.35% hits; in the data active = binding response below about 49% or above about 150%; inconclusive = no clear call, values can overlap the other calls; inactive = in between;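 note: fluorescent Galphao held in activated GDP-AlF4 state binding bead-coupled RGS7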
GSH fluor – compound fluorescence on glutathione beads, profiling panel, artefact control, biophysical, 488/530 nm, flow cytometry; fluorescence (KMESF) at 10 µM; GSH beads flow cytometry, compound fluorescence 488/530 nm; hits give high values; 190,000 compounds, 0.25% hits; in the data active = fluorescence above about 89;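 note: glutathione beads carrying GST-tagged Bcl family fusion proteins plus one bare bead set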
Avidin fluor – green autofluorescence of compounds with avidin beads – biophysical, 488/530 nm, flow cytometry, artefact control, profiling panel; compound fluorescence 488/530 nm; hits give high values; fluorescence (KMESF) at 10 µM; 220,000 compounds, 0.38% hits; in the data active = fluorescence above about 47
RGS4-Gao reg – modulators of RGS4 binding to Galphao, primary screen, biochemical, multiplexed bead flow cytometry | actives lie on both sides | binding response (% of control), % at 10 µM | 220,000 compounds, 0.33% hits | AID 1415, 2008 | Guanine nucleotide-binding protein G(o) subunit alpha (Homo sapiens), P09471; in the data active = binding response below about 49% or above about 150%; inactive = in between;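 note: fluorescent Galphao activated with aluminum fluoride binding bead-coupled RGS4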
RGS-Gao – modulators of RGS–Galpha-o binding, primary screen, biochemical, multiplexed beads, flow cytometry, RGS4/7/8/16/19; shares compounds with RGS16-Gao HTS; multiplexed bead flow cytometry; RGS4–Galpha-o binding response, % at 10 µM; 1,600 compounds, 99% hits; AID 1504, 2009;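 note: fluorescently labeled Galpha-o bound to GDP with aluminium fluoride binding biotinylated RGS beads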
Avidin counter – disruption of biotin probe capture by avidin, counter-screen for RGS protein interaction modulators, biochemical, flow cytometry, bead-based | streptavidin beads, fluorescein-biotin binding | shares compounds with RGS16-Gao HTS | 1,700 tested, under 10 active | AID 1783, 2009 | inhibition, % at 10 µM;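 active = inhibition above 50%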;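 note: median green fluorescence of gated singlet beads compared with DMSO control wells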
RGS8-Gao single – RGS8-Galphao binding modulators, confirmation, biochemical, multiplexed bead flow cytometry, single concentration; shares compounds with RGS16-Gao HTS; AID 1836, 2009; bead-based flow cytometry RGS8-Galphao binding, fluorescence; actives lie on both sides; binding response (% of control), % at 10 µM; 1,700 compounds, 3% hits; in the data active = binding response below about 72% or above about 130%; inactive = in between;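 note: Galphao activated as GDP AlF4 complex before binding bead RGS8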
RGS7-Gao confirm – RGS7-Galphao binding modulators, confirmation, biochemical, multiplexed bead flow cytometry, single concentration. AID 1837, 2009. response (percent of control binding), % at 10 µM. bead-based flow cytometry RGS7-Galphao binding; actives lie on both sides. 1,700 compounds, 7.8% hits. shares compounds with RGS16-Gao HTS; in the data active = response below about 75% or above about 130%; inactive = in between;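 note: fluorescent Galphao activated with GDP and aluminum fluoride binding bead-coupled RGS7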
RGS16-Gao conf – modulators of RGS16-Galphao protein binding, confirmation, biochemical, single concentration, multiplexed bead flow cytometry | shares compounds with RGS16-Gao HTS | bead-based flow cytometry; actives lie on both sides | response (% of control binding), % at 10 µM | 1,700 compounds, 4% hits | AID 1838, 2009; in the data active = response below about 74% or above about 130%; inactive = in between;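 note: Galphao activated as the GDP aluminium fluoride complex binding bead-coupled RGS16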
RGS4-Gao confirm – modulators of RGS4-Galphao protein binding, confirmation, biochemical, single concentration, multiplexed bead flow cytometry. 1,700 compounds, 4% hits. actives lie on both sides. binding response (% of control), % at 10 µM. shares compounds with RGS16-Gao HTS; in the data active = binding response below about 74% or above about 130%; inactive = in between
RGS19-Gao conf – regulators of RGS19-Galphao binding, confirmation, biochemical, single point, multiplexed bead flow cytometry; bead-based flow cytometry RGS19-Galphao binding; actives lie on both sides; shares compounds with RGS16-Gao HTS; AID 1841, 2009; 1,700 compounds, 5% hits; response (percent of control binding), % at 10 µM; in the data active = response below about 50% or above about 160%; inactive = in between
Each line names hits and unclear results; the compound was inactive in the other large screens (follow-up assays come after a bar, where shown); [ ] = remark or other dose. Unless noted, the rule behind the calls is not given here.

O=S(=O)(c1ccc(F)cc1)N1CCC(N2CCCC2)CC1	RGS7-Gao 162.9[activator], Avidin fluor 88 | RGS-Gao 107.3
CC1(C)Cc2c(sc(NC(=O)/C=C/C(=O)O)c2C#N)CO1	RGS7-Gao inconclusive (no result: GSH fluor)
O=C(COc1cccnc1[N+](=O)[O-])NCc1cccs1	none
CC(=O)OCC1(C)CN(c2ccccc2)NC1=O (stereo not drawn)	RGS7-Gao inconclusive
COc1ccc(CCNC(=O)Nc2ccccc2[N+](=O)[O-])cc1	none
CCOc1ccc(C(=O)/C=C/c2ccc(SC)cc2)cc1	none
O=C(NCc1ccc2c(c1)OCO2)c1c[nH]c2ccc(S(=O)(=O)N3CCOCC3)cc2c1=O	none
Nc1nc(SCC(=O)N2CCOCC2)n[nH]1	RGS7-Gao 189[activator] | RGS-Gao 129 | Avidin counter inactive | RGS8-Gao single inactive | RGS7-Gao confirm inactive | RGS16-Gao conf inactive | RGS4-Gao confirm inactive | RGS19-Gao conf inactive
O=S1(=O)CCC(N=Cc2cc(Br)ccc2O)C1 (stereo not drawn)	RGS7-Gao 151[activator], Avidin fluor 49 | RGS-Gao 112 | Avidin counter inactive | RGS8-Gao single inactive | RGS7-Gao confirm inactive | RGS16-Gao conf inactive | RGS4-Gao confirm inactive | RGS19-Gao conf inactive
O=C(NCc1ccco1)c1ccc2snnc2c1	RGS7-Gao 188[activator], Avidin fluor 187 | RGS-Gao 114 | Avidin counter inactive | RGS8-Gao single inactive | RGS7-Gao confirm inactive | RGS16-Gao conf inactive | RGS4-Gao confirm inactive | RGS19-Gao conf inactive
Cc1cc(C)c2c(=O)n(CC(=O)Nc3ccc(Cl)cc3)sc2n1	RGS16-Gao HTS 12, RGS7-Gao inconclusive (no result: GSH fluor) | RGS-Gao 101 | Avidin counter inactive | RGS8-Gao single 68 | RGS7-Gao confirm inactive | RGS16-Gao conf 15 | RGS4-Gao confirm inactive | RGS19-Gao conf 17
Cc1ccc(S(=O)(=O)N2CCC(C(=O)N3CCC[C@H]3C(=O)NC3CCS(=O)(=O)C3)CC2)cc1 (stereo partly drawn)	RGS16-Gao HTS -64.6 | RGS-Gao 85.1 | Avidin counter inactive | RGS8-Gao single inactive | RGS7-Gao confirm inactive | RGS16-Gao conf inactive | RGS4-Gao confirm inactive | RGS19-Gao conf inactive
CC1(C)Cc2c(sc(NC(=O)c3ccco3)c2C#N)CO1	RGS16-Gao HTS -105, RGS8-Gao 2.6, RGS7-Gao -35, RGS4-Gao reg -105 (no result: Avidin fluor) | Avidin counter inactive | RGS8-Gao single inactive | RGS7-Gao confirm inactive | RGS16-Gao conf inactive | RGS4-Gao confirm inactive | RGS19-Gao conf inactive
Cc1ccnc(N2CCN(C(=O)CSc3nc4ccccc4nc3N3CCC(C)CC3)CC2)c1	none
COc1ccc(C(=O)Nc2ccccc2C(=O)N(Cc2ccco2)C(C(N)=O)C(C)C)cc1 (stereo not drawn)	RGS8-Gao 144[activator], Avidin fluor 104, RGS4-Gao reg 225[activator] | Avidin counter inactive | RGS8-Gao single inactive | RGS7-Gao confirm inactive | RGS16-Gao conf inactive | RGS4-Gao confirm inactive | RGS19-Gao conf inactive
COCCNC(=O)c1ccc(C(=O)NCCOC)s1	RGS4-Gao reg 233[activator] (no result: RGS16-Gao HTS, RGS8-Gao, RGS7-Gao, Avidin fluor) | Avidin counter inactive | RGS8-Gao single inactive | RGS7-Gao confirm inactive | RGS16-Gao conf inactive | RGS4-Gao confirm inactive | RGS19-Gao conf inactive
O=C(NC(=S)Nc1cc(S(=O)(=O)N2CCOCC2)ccc1N1CCOCC1)C1CCCC1	none
CC(C)(C(=O)Nc1nccs1)c1ccccc1	RGS7-Gao 156[activator] | RGS-Gao 137 | Avidin counter inactive | RGS8-Gao single inactive | RGS7-Gao confirm inactive | RGS16-Gao conf inactive | RGS4-Gao confirm inactive | RGS19-Gao conf inactive
Cc1ccc(OC(=O)c2cc(C)nn2C(C)(C)C)cc1	RGS7-Gao inconclusive (no result: GSH fluor)
CN1CCN(C(=O)c2cn(-c3ccccc3)nc2-c2cccnc2)CC1	RGS4-Gao reg 152[activator] (no result: RGS8-Gao, Avidin fluor) | Avidin counter inactive | RGS8-Gao single inactive | RGS7-Gao confirm inactive | RGS16-Gao conf inactive | RGS4-Gao confirm inactive | RGS19-Gao conf inactive
COc1ccc(C(=O)NC2CCN(C(=S)Nc3ccc(C)cc3)CC2)cc1	none
CCOc1ccc(N(Cc2ccccc2F)C2=NC3CS(=O)(=O)CC3S2)cc1 (stereo not drawn)	none
